Hits are enriched below; roughly 21% of the tested compounds scored in any of these assays.
Shiga toxin inh: A qHTS for Small Molecule Inhibitors of Shiga Toxin. Vero cells, Shiga toxin protein synthesis inhibition reporter. hit rate 9.2% among 290,000. AID 2315, 2010. inhibition, % at 38.7 µM; in the data active = inhibition mostly above about 28%, no sharp cut-off; inactive = mostly below about 43%; also: 0% is about no effect
Cycloheximide cs: Cycloheximide Counterscreen for Small Molecule Inhibitors of Shiga Toxin; cell reporter, cycloheximide protein synthesis inhibition counterscreen; hit rate 12% among 300,000; AID 2314, 2010; max response, %; in the data active = max response mostly above about 13%, no sharp cut-off; inactive = mostly below about 14%; also: read at 38.3 µM for the half of the compounds with a filed dose; 0% is about no effect
Giardia FBPA inh: qHTS Assay for Inhibitors of Fructose-1,6-bisphosphate Aldolase from Giardia Lamblia; AID 2451, 2010; A8B2U2; purified Giardia FBPA; hit rate 0.71% among 290,000; Potency, µM (titrated, usually from 59.6 µM), inactives show at the highest dose activity, negative = inhibition, actives largely listed as inhibitors; also: potency is read from the fitted curve at half-maximal effect; % is scaled to controls: 0 for no effect and ±100 for the full control effect; nearly all actives have a fitted effect of over 55% in size
Target sequence (A8B2U2 whole entry, looked up): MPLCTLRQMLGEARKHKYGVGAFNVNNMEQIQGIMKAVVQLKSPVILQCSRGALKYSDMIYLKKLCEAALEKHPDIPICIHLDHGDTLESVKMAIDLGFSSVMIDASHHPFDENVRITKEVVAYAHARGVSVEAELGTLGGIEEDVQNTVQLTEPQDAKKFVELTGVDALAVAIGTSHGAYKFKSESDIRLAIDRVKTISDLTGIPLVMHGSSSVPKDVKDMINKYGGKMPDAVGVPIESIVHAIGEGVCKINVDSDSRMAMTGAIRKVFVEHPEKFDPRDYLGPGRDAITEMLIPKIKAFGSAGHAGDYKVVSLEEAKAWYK
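Giardia FBPA (40 nM reagent) was preincubated 10 min at RT with compound (up to 57.5 uM final), then substrate plus GAPDH/TPI/NAD/arsenate coupling system with diaphorase/resazurin was added; resorufin fluorescence (525/598 nm) was read after 20 min.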
Pf growth 96h: Primary qHTS for delayed death inhibitors of the malarial parasite plastid, 96 hour incubation; P. falciparum luciferase reporter growth, 96 h; Potency, µM (highest dose often 28.7 µM), inactives show at the highest dose activity change, negative = inhibition, most hits filed as inhibitors; hit rate 6.9% among 320,000; AID 504834, 2011; also: potency is read from the fitted curve at half-maximal effect; % is scaled to controls: 0 for no effect and ±100 for the full control effect
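P. falciparum expressing integrated firefly luciferase, in erythrocytes at 2% hematocrit, 0.05% parasitemia, incubated with compounds 96 h at 37 C, 5% CO2. Growth inhibition read as loss of luminescence; two-generation exposure targets delayed-death apicoplast inhibitors.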
NS1 function inh: qHTS Assay for Inhibitors of Influenza NS1 Protein Function; hit rate 0.4% among 270,000; AID 2326, 2010; Potency, µM (doses to about 46.1 µM), for the others: top-dose activity, positive = more growth; calls by dose curve; also: potency is read from the fitted curve at half-maximal effect; actives are rising curves; nearly all actives have a fitted effect of over 50% in size
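A cell-based growth assay was used: compounds that relieve NS1-induced slow growth of budding yeast raise OD600. Assay medium was yeast nitrogen base with ammonium sulphate and -URA supplement, pH 6.0, with 2% galactose.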
Pf growth 48h: Primary qHTS for delayed death inhibitors of the malarial parasite plastid, 48 hour incubation | P. falciparum luciferase growth in erythrocytes, 48 h | Potency, µM (highest dose often 28.7 µM), inactives show top-dose activity change, negative = inhibition, usual class: inhibitors | hit rate 5.9% among 310,000 | AID 504832, 2011; also: potency is read from the fitted curve at half-maximal effect; % is scaled to controls: 0 for no effect and ±100 for the full control effect
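Firefly luciferase activity from engineered P. falciparum reports growth; inhibitors lower the luminescent signal. Cultures contained 2% hematocrit erythrocytes at 0.1% final parasitemia.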
Active calls of the source: *; ? = inconclusive; / = not tested or not shown; + = active, no number; [ ] = another dose, or the depositor's remark. Unless noted, calls follow the shape of the dose curve; as a rule, active = well fitted curve in the direction sought with a large enough effect; inconclusive = small, poorly fitted or top-dose-only effect, or another doubt; inactive = no such curve, though single readings can be large; an effect the other way counts as inactive or inconclusive.

SMILES	Shiga toxin inh	Cycloheximide cs	Giardia FBPA inh	Pf growth 96h	NS1 function inh	Pf growth 48h
CN=C1S/C(=C\c2ccc(Cl)cc2)C(=O)N1C	26	6	2%	56%	-15%	17%
Cc1cc(OCC(=O)NCCc2cccc(F)c2)c2c(C)cc(=O)oc2c1	-7	-2	/	?	24%	?
COC(=O)CCN(c1ccccc1)S(=O)(=O)c1cc(-c2cc(C)no2)ccc1OC	-4	-3	13%	10µM*	-14%	?
Cc1ccc(SCc2cn3c(C)cc(C)nc3n2)cc1	70*	23*	-8%	-6%	-4%	11%
O=C(C1CCCN(Cc2ccccc2F)C1)N1CCCC1 (stereo not given)	/	-2	-20%	8%	-6%	?
NS(=O)(=O)c1ccc(NC(=O)COC(=O)CCc2ccccc2)cc1	-2	-3	1%	3%	3%	4%
CCOc1cc(CNCCO)cc(Br)c1OCc1ccccc1	12	1	-1%	0%	-1%	?
Cc1ccc2c(c1)nnn2C1CCN(S(=O)(=O)c2ccc(C(=O)N(C)C)cc2)CC1	5	-5	-4%	-25%	-8%	?
COc1ccc(NC(=O)COc2ccc(/C=C/c3cccc[n+]3C)cc2OC)cc1	-4	-5	/	5%	-5%	0.93µM*
O=C(O)C1CC=C(Cl)CC1C(=O)NC1CCCCC1 (stereo not given)	-4	-2	/	-17%	2%	3%
COc1cccc(NC(=O)NC(C)C2CC3CCC2C3)c1 (stereo not given)	27	-2	-5%	3%	-17%	?
COC(=O)c1[nH]c2ccccc2c1NC(=O)C(C)N1CCN(C(=O)c2ccco2)CC1 (stereo not given)	-12	2	8%	10µM*	-2%	?
COCCNc1nc(-c2ccccc2CN(C)C)nc2ccccc12	/	/	1%	/	/	/
CC(=O)NC(Cc1ccccc1)C(=O)OCC(=O)c1ccc(F)cc1 (stereo not given)	21	-3	4%	?	-20%	-4%
COc1ccc(CCC(=O)OCC(=O)Nc2ccccc2)cc1	68	20*	-3%	99%	-24%	58%
CCOC(=O)C1=C(N)OC2=C(C(=O)CCC2)C12C(=O)N1c3c(ccc(C)c32)C(C)=CC1(C)C (stereo not given)	-7	-1	2%	12µM*	-32%	?
O=c1[nH]c(NCCO)nnc1Cc1ccccc1	-9	10	-20%	50%	-20%	37%
O=C(CSc1nc2ccsc2c(=O)n1Cc1ccccc1)NCc1ccco1	+	47*	6%	/	8%	?
CCCNC(=S)N1CCC(C(=O)c2ccc(OC)cc2)CC1	-11	-2	4%	?	4%	-1%
CCn1c(COc2cccc3cccnc23)nnc1SCC(=O)O	-15	-5	2%	31%	-3%	/
Cc1ccc(NC(=O)CN2CCCCCC2)cc1[N+](=O)[O-]	103*	42*	3%	106%	/	0%
Cc1cc(C(=O)CSc2nc3ccccc3c(=O)[nH]2)c(C)n1C	133*	34*	-18%	35%	-9%	15%
O=C(Nc1ccc2c(c1)OC1(CCCC1)O2)C1CC1	42	17*	-2%	20%	-89%	?
Cc1ccc(C(C(=O)NC2CCCCC2)N(Cc2ccco2)C(=O)Cc2c[nH]c3ccccc23)o1 (stereo not given)	-2	-4	-6%	?	11%	13µM*
Cc1ccc(/C([O-])=C(/C(=S)NCc2ccccc2)[n+]2ccccc2)cc1[N+](=O)[O-]	-5	-3	-10%	-22%	/	9%
CCOC(=O)N1CCC(N2C(=O)c3ccccc3C2Nc2ccc3c(C)cc(=O)oc3c2)CC1 (stereo not given)	2	3	18%	3%	-31%	?
CCOC(=O)NCc1ccc2c(c1)cc(C)n2C	23	15*	1%	0%	16%	-7%
N#C/C(=C\c1ccccc1Br)C(=O)NC1CC1	-10	-3	/	1.5µM*	10%	-18%
